Experimental data from ChEMBL document CHEMBL4513216, “Probing the Open Global Health Chemical Diversity Library for Multistage-Active Starting Points for Next-Generation Antimalarials” (ACS Infect Dis, 2020).
Out of some 65,000 compounds screened, about 2,100 (3.2%) showed an effect of 50% or more. The median lay at about -52%. For the sample, strong results were picked, then their nearest neighbours and some compounds at random.

system: Plasmodium falciparum; assay: Screen against P. falciparum Asexual Blood Stage (ABS), at 5uM; assay type: functional, Dd2; conditions: tested at 5 uM

First: Cc1cccnc1CCNC(=O)[C@@]12CNC[C@@H]1CN(S(C)(=O)=O)C2
Second: CN(C)CCN1CCCC12CCCN(C(=O)c1cccnc1)C2 (configuration not stated)
The INHIBITION of the first is lower: -50.4% for the first, -10.1% for the second.

Going from `CC(Cc1c(F)cccc1F)NC(=O)Nc1cnn(CC(N)=O)c1` (configuration not stated) to `Cc1nn(C)c(N(C)C)c1CNC(C)Cc1c(F)cccc1F` (configuration not stated), the INHIBITION rises from -77.1% to -5.23%.

Going from `Cc1ccccc1CC(C)NCc1c(C)nn(C)c1N1CCOCC1` (configuration not stated) to `CCc1cccnc1NCc1cnc(N2CCOCC2)nc1`, the INHIBITION falls from 65.8% to -53.7%.

Compared with `c1csc(CN2C[C@@H]3COC[C@]3(COCc3ccncc3)C2)c1`, `c1cnc(N2CCCC3(CCN(Cc4cccs4)C3)C2)nc1` (configuration not stated) is higher in INHIBITION: -42.6% for the first, 40.4% for the second.

Compared with `COCCN1C(=O)C2(CCN(CC3CC3)CC2)c2ccccc21`, `CCN1C(=O)C2(CCN(CCN(C)C)CC2)c2ccccc21` is lower in INHIBITION: -18% for the first, -56.2% for the second.

First: O=C(c1ccoc1)N1CCC2(CC1)C(=O)N(CC1CC1)c1ccccc12
Second: O=C(c1ccc(F)c(Cl)c1)N1C[C@H]2CC[C@@H](C1)N(Cc1ccccc1)C2
The INHIBITION of the first is higher: 74.7% for the first, 74.1% for the second.

Going from `CC(Cn1ccnc1)NCc1n[nH]c2c1CCC2` (configuration not stated) to `c1ccc(-c2nc3c(c(NCc4n[nH]c5c4CCC5)n2)CCNC3)cc1`, the INHIBITION rises from -33% to 89.6%.

Going from `CN1CCC2(CCN(C(=O)c3cccnc3)C2)C1` (configuration not stated) to `COCC(=O)N1CCC2(CCN(Cc3cccnc3)C2)CC1`, the INHIBITION rises from -11.5% to -7.11%.

Going from `CCCN(C(=O)c1cccnc1)c1nc2c(s1)CCc1c-2cnn1C` to `O=C(c1cccnc1)N1C[C@H]2CC[C@@H](C1)N(Cc1ncc[nH]1)C2`, the INHIBITION falls from 82.4% to -47.1%.

Going from `O=C(c1c[nH]c(=O)c(Cl)c1)N1C[C@H]2CC[C@@H](C1)N(CC1CCC1)C2` to `O=C(Cc1ccsc1)N1C[C@@H]2OCCN(CC3CC3)[C@@H]2C1`, the INHIBITION rises from -110% to -48%.

Going from `CS(=O)(=O)CC1(CNc2ccc(C#N)c(C(F)(F)F)c2)CC1` to `Cc1c[nH]c(CN2CCC3(CCCN(Cc4ccc(F)c(F)c4)C3)C2)n1` (configuration not stated), the INHIBITION rises from -27% to 80.3%.

Going from `CCOc1ccc(CNCC(O)c2ccccc2)cc1Cl` (configuration not stated) to `COCCn1c(C(=O)NC(C(N)=O)C(C)C)cc2ccccc21` (configuration not stated), the INHIBITION falls from 89.4% to -92%.

Going from `CNc1cc(C)nc(NCc2cc(C)cc3c(C)c(C)[nH]c23)n1` to `CNc1nc(C)cc(NCc2cc(C)cc3c(C)c(C)[nH]c23)n1`, the INHIBITION rises from 92% to 92.7%.

Compared with `c1nc(N2CCOCC2)nc2c1COCC21CCN(CC2CC2)C1` (configuration not stated), `Cc1ncc(CN2CCC3(CCCN(CC4CCC4)C3)C2)cn1` (configuration not stated) is lower in INHIBITION: -12.1% for the first, -45.2% for the second.

First: CC(C)NC(=O)[C@H]1C[C@@H]2[C@@H](C1)OCCN2Cc1ccncc1
Second: Cc1cccc(CN2C[C@@H](NC(=O)C3CC3)[C@H]3OCCC[C@H]32)n1
The INHIBITION of the first is higher: -82% for the first, -83.3% for the second.

Going from `COc1cccc(C2SCC(=O)Nc3ccsc32)c1OC` (configuration not stated) to `Cc1ccc(N2CCN(C)c3ncccc3C2)nn1`, the INHIBITION falls from -4.19% to -27.9%.

Going from `CN(C)CCN1CC2(CCCN(c3ncc(Cl)cc3F)C2)CCC1=O` (configuration not stated) to `COc1ccc(CN2CCC3(CCCN(c4ncc(F)cn4)C3)C2)cc1` (configuration not stated), the INHIBITION rises from 82.8% to 87.1%.

First: O=C1N(c2cccnc2)CCC12CCCN(Cc1ccco1)C2 (configuration not stated)
Second: c1cncc(-c2ccc3c(c2)CCC32CCN(Cc3ccco3)CC2)c1
The INHIBITION of the first is lower: -5.52% for the first, 73.9% for the second.

Compared with `O=C1NC2(CCNCC2)CC1c1cccnc1` (configuration not stated), `c1cncc(-c2ccc3c(c2)C2(CCNCC2)CC3)c1` is higher in INHIBITION: -11.2% for the first, 71.1% for the second.

Going from `O=C1[C@H]2CN(Cc3ccco3)C[C@H]2CN1c1cncnc1` to `Fc1cnc(N2CCCC3(CCN(Cc4ccco4)C3)C2)nc1` (configuration not stated), the INHIBITION rises from -54.3% to 78.2%.

First: CN(C)CC(=O)N1CCC2(CCc3cc(-c4cccnc4)ccc32)CC1
Second: c1cncc(-c2ccc3c(c2)CCC32CCNCC2)c1
The INHIBITION of the first is lower: 80.1% for the first, 86.9% for the second.

Compared with `Cc1n[nH]c(C)c1CC(=O)N1CCN(C)C2(CCNC(=O)CC2)C1` (configuration not stated), `COCCN1CCC12CCN(C(=O)Cc1cccs1)C2` (configuration not stated) is higher in INHIBITION: -115% for the first, -9.04% for the second.

Compared with `CN1CCC2(COCc3cnc(-c4ccccc4)nc32)C1` (configuration not stated), `Cc1cnc(N2CC3(CCN(Cc4cccnc4)C3)C2)nc1` is higher in INHIBITION: -45% for the first, 12.1% for the second.

Compared with `COc1nc(N2CCNCC2)ncc1Br`, `COCCN1CCC2(C1)CN(c1ncc(F)cn1)C2` is lower in INHIBITION: 23.8% for the first, -81.1% for the second.

First: Cc1ccc(N2CCC3(CN(CCO)CCC3(F)F)C2)nn1 (configuration not stated)
Second: Cc1ccc(N2CCO[C@H]3CN(Cc4ccoc4)C[C@H]32)nn1
The INHIBITION of the first is higher: -59.8% for the first, -106% for the second.

Going from `Fc1cnc(N2CCCC3(CCN(Cc4ccoc4)C3)C2)nc1` (configuration not stated) to `Fc1cnc(N2CCCC3(CCN(Cc4ccsc4)C3)C2)nc1` (configuration not stated), the INHIBITION rises from 73.7% to 87.6%.

Going from `Fc1cnc(N2CC3(CCN(Cc4ccsc4)C3)C2)nc1` to `CCc1cnc(N2CC3(CCN(Cc4ccsc4)C3)C2)nc1`, the INHIBITION falls from 3.41% to -19.4%.

Going from `COc1ncc(CN2CCC3(CCCN(CC4CCC4)C3)C2)cn1` (configuration not stated) to `CCc1ncc(CN2CCC3(CCCN(CC4CCC4)C3)C2)cn1` (configuration not stated), the INHIBITION rises from -57.4% to 8.28%.

Compared with `Fc1cnc(N2CCCC3(CCN(Cc4nccs4)C3)C2)nc1` (configuration not stated), `Fc1cnc(N2CCCC3(CCN(Cc4cccs4)C3)C2)nc1` (configuration not stated) is higher in INHIBITION: 25.5% for the first, 69.4% for the second.

Compared with `Cc1oc(-c2ccco2)nc1CC(=O)N1CCN(CC(C)(C)O)CC1`, `Cc1noc(CN2CC=C(c3c[nH]c4ncccc34)CC2)n1` is higher in INHIBITION: -109% for the first, -31.2% for the second.

Compared with `c1cnc(N2CCCC3(CCN(Cc4ccsc4)C3)C2)nc1` (configuration not stated), `c1cnc(N2CCCC3(CCN(Cc4ccncc4)C3)C2)nc1` (configuration not stated) is lower in INHIBITION: 68.1% for the first, -63.1% for the second.

Compared with `Fc1cnc(N2CCOC3(CCN(Cc4ccsc4)CC3)C2)nc1`, `Fc1cnc(N2CCCC3(CN(Cc4cccs4)CCO3)C2)nc1` (configuration not stated) is lower in INHIBITION: 81.6% for the first, -78.4% for the second.

Compared with `Cc1cnc(N2CCOC3(CCCN(C)C3)C2)nc1` (configuration not stated), `Fc1cnc(N2CCOCC3(CCCNC3)C2)nc1` (configuration not stated) is lower in INHIBITION: 14.9% for the first, -11.2% for the second.

`c1cnc(N2CCOCC3(CN(Cc4ccsc4)CCO3)C2)nc1` (configuration not stated) showed an INHIBITION of -62.3%.
